# HTR2A ag: mouse Htr2a agonists via beta-arrestin recruitment, primary screen, cell-based, luminescence; CHO-K1 mHTR2A beta-arrestin complementation; percent of 30 µM serotonin response; activation, % at 7.6 µM; 360,000 tested, 0.66% active; AID 624169, 2012;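 active means activation above a run cutoff, the mean activation of all tested compounds plus 3 SD, cut at about 14% in these data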;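 further: 0% = plate median of compound wells and 100% = 30 µM serotonin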
# Exocytosis inh: LAMP-1 surface exposure blockers, TALL-104 cells – cell-based, flow cytometry, MLPCN library, primary screen; inhibition, % at 10 µM; TALL-104 LAMP-1 surface exposure; cells stimulated with thapsigargin and PMA; 360,000 tested, 0.66% active;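 active means inhibition above about 55%, limit read from the data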
# NTR1 agonist: agonists of human NTR1, primary screen, imaging, U2OS cells, beta-arrestin-GFP, high content | Neurotensin receptor type 1 (Homo sapiens), P30989 | NTR1-U2OS beta-arrestin-GFP spot imaging, agonist mode | activation, % at 20 µM | 330,000 tested, 0.17% active | AID 493036, 2011;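 active means activation at or above 40% of the spot to cytoplasm intensity ratio, with at least 20 cells analyzed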;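 further: 0% = DMSO without peptide and 100% = 100 nM NTR1 peptide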
# Beta2AR agonist: beta2AR agonists driving receptor internalization, primary screen, cell-based, FAP fluorogen, flow cytometry | 340,000 tested, 0.43% active | Beta-2 adrenergic receptor (Homo sapiens), P07550 | response, % (test concentration not listed) | Am2.2-beta2AR cells;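 active means response above a set limit, near 3 SD of response in nonfluorescent compounds, cut at about 42% in these data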
# ABHD5 PLIN5 PPI: ABHD5-PLIN5 interaction inhibitors, primary screen, cell lysate, split luciferase complementation, luminescence. Split G. princeps luciferase complementation, 4 h. inhibition, % at 4 µM. 360,000 tested, 0.78% active. AID 602281, 2012;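 active means inhibition above the mean inhibition across every tested compound plus 3 SD, cut at about 22% in these data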;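 further: 0% = DMSO only wells and the 100% control is not disclosed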
# ABHD5-PLIN5 conf: ABHD5-PLIN5 interaction inhibitors, confirmation, biochemical, luminescence. AID 651612, 2012. inhibition, % at 4 µM. shares compounds with ABHD5 PLIN5 PPI. 2,200 tested, 67% active; in the data active means inhibition above about 23%;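 further: 0% = DMSO vehicle wells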
# HNF4 split-luc: HNF4 dimerization inhibitors, counter-screen for ABHD5-PLIN5 interaction inhibitor project, biochemical, split-luciferase complementation, luminescence; shares compounds with ABHD5 PLIN5 PPI; inhibition, % at 4 µM; 2,200 tested, 77% active; AID 651674, 2012;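 active means mean inhibition across replicate wells exceeding the computed hit threshold, cut at about 13% in these data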;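 further: light from luciferase halves that rejoin when HNF4 fusion proteins dimerize; 0% = DMSO only wells and the 100% control is not given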
# Target sequence (P41235 whole entry, looked up, the tested form may be a part): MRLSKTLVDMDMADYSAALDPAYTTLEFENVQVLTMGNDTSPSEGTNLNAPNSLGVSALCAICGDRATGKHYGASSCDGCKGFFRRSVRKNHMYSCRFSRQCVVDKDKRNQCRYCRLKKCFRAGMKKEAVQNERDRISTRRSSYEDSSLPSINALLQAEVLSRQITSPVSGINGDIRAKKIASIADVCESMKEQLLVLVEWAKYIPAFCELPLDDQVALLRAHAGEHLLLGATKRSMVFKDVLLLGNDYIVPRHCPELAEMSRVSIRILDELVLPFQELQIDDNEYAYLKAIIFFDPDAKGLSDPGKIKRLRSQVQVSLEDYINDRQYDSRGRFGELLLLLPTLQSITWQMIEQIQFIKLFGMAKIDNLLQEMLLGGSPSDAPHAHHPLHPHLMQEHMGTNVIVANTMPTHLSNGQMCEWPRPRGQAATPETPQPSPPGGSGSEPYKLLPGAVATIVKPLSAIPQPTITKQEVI
# * hit, by the source's call; · = not tested or not shown. Sampled rows, rich in hits. Any-hit rate of the full collection: about 2.3%.
SMILES,HTR2A ag,Exocytosis inh,NTR1 agonist,Beta2AR agonist,ABHD5 PLIN5 PPI,ABHD5-PLIN5 conf,HNF4 split-luc
O=C(/C=C\c1ccco1)c1ccc(NC(=O)c2ccco2)cc1,5,0,0,-2,25*,49*,47*
Cn1c(=O)c([N+](=O)[O-])c(-n2ccnc2)c2ccccc21,2,-1,13,40,23*,2,11
COc1ccc(CNCCC(c2ccc(OC(C)C)cc2)C(C)C)cc1OC (stereo not drawn),0,15,13,28,8,·,·
CCOC(=O)c1c(NC(=O)c2ccco2)sc2c1CCCC2,6,3,0,2,-4,·,·
CN(C)CCCN(C(=O)COc1ccc(Cl)cc1)c1nc2ccc(F)cc2s1,-6,34,1,2,27*,13,3
Cc1ccc2sc(N(CCCN(C)C)C(=O)CN3C(=O)c4ccccc4C3=O)nc2c1C,-11,15,11,2,31*,23*,·
COC(=O)N(C)C[C@H]1OCc2cnnn2CCCC(=O)N([C@H](C)CO)C[C@H]1C,-2,-2,·,·,-9,·,·
CC(=O)c1c(C)[nH]c(C(=O)CN2CCN(S(=O)(=O)c3ccccc3[N+](=O)[O-])CC2)c1C,4,-1,0,2,-1,·,·
CN(CC(=O)Nc1ccccc1Cl)C(=O)COC(=O)c1ccc(-c2ccc(O)cc2)cc1,-9,-5,0,-9,5,·,·
Cc1ccc(-c2csc3nc(C)n(-n4c(C)ccc4C)c(=O)c23)o1,-1,49,7,8,52*,25*,54*
CC(=O)C1=C(c2cccc([N+](=O)[O-])c2)N(C(C)=O)n2c(C)nnc2S1,2,56*,2,12,61*,82*,47*
Cc1ccc(S(=O)(=O)N(CCC(=O)NCc2ccc(S(N)(=O)=O)cc2)c2ccccc2)cc1,-8,-1,1,0,-4,·,·
FC(F)(F)c1ccccc1Cc1c(-c2ccco2)nc2ccc(Cl)cn12,-8,14,·,·,34*,46*,63*
CCCC(=O)OCCNc1cc(Sc2nc3ccccc3[nH]2)c2nonc2c1[N+](=O)[O-],-10,21,-1,37,50*,61*,110*
Cc1onc(-c2ccccc2Cl)c1C(=O)N1CCC(C(N)=O)CC1,-1,8,1,-1,6,·,·
CCN(CC)S(=O)(=O)c1cc(C(=O)OCC(=O)Nc2cccc(C)c2C)ccc1F,-2,-13,2,5,12,·,·
O=C1c2cccc3c([N+](=O)[O-])ccc(c23)C(=O)N1c1ccccn1,0,29,-2,-114,6,·,·
CN(C)CCCN(C(=O)CCOc1ccccc1)c1nc2ccc(F)cc2s1,-9,55,·,5,32*,21,100*
Cc1cnc(C(=O)OCC(=O)N(Cc2ccccc2)C(C)(C)C)cn1,0,21,-2,-3,6,·,·
Cc1cc(=O)n(CC(=O)Nc2cc(Cl)ccc2C)c(C(C)C)n1,0,-3,0,3,5,·,·
Cc1c(NS(=O)(=O)c2cccc(C(=O)NCc3ccco3)c2)c(=O)n(-c2ccccc2)n1C,4,1,·,9,25*,12,14*
O=C1C=CC(n2cc(F)c(=O)[nH]c2=O)O1 (stereo not drawn),5,-3,·,·,31*,42*,33*
CCOC(=O)C1=CC[C@@H](c2ccccc2)N(S(=O)(=O)c2ccc(C)cc2)[C@H]1/C=C/c1ccccc1,-6,2,·,·,-7,·,·
O=C(Cn1cnc2c(NCc3ccccc3)ncnc21)NCc1nc2ccccc2[nH]1,-4,-4,0,-3,6,·,·
COc1ccc(OC)c(S(=O)(=O)Nc2ccc(-c3ccc4nncn4n3)cc2)c1,3,-1,-1,9,2,·,·
SMILES,HTR2A ag,Exocytosis inh,NTR1 agonist,Beta2AR agonist,ABHD5 PLIN5 PPI,ABHD5-PLIN5 conf,HNF4 split-luc
O=C1NC(=O)/C(=C\c2ccc(N3CCOCC3)o2)N1,2,-4,2,-5,68*,42*,94*
CCC(=O)N(CCC(c1ccc(C)cc1)c1ccco1)Cc1ccco1 (stereo not drawn),-3,3,2,13,26*,17,12
CC(C)(C)c1cc(=O)n(-c2ccccc2)[nH]1,4,8,·,11,26*,-20,-17
Cc1ccc(Nc2c(-c3ccc(C)o3)nc3cnccn23)cc1,-1,13,2,1,20,·,·
CCCn1c(=N)n(CC(O)COc2ccc(C)cc2)c2ccccc21 (stereo not drawn),-11,26,3,10,-5,·,·
O=C1/C(=C/c2cccnc2)CC/C1=C\c1cccnc1,-4,-1,2,0,42*,72*,50*
CCOc1cc2[nH]c(=S)n(CCOC)c(=O)c2cc1OCC,1,0,0,6,-3,·,·
O=S(=O)(N/N=C/c1c(F)cccc1Cl)c1ccccc1,7,-1,0,8,-2,·,·
O=C(O)CN1C(=O)C=CC1=O,-5,13,·,·,66*,47*,104*
COc1ccc(NS(=O)(=O)c2ccc(C)c(C(=O)N3CC(C)OC(C)C3)c2)cc1 (stereo not drawn),3,-2,1,-3,0,·,·

# Assay outcomes as filed in PubChem.
